# Sampled rows, rich in hits. Any-hit rate of the full collection: about 0.44%.
# EPAC1 ag – EPAC1 (human) agonism; O95398; EPAC1 agonist qHTS, biochemical assay; response scale: 100% = response to 6.5 mM cAMP; Potency, µM (highest dose often 154 µM), for the others: at the top dose activation, hits mostly activators; 360,000 compounds, 0.073% hits; AID 720707; also: nearly all actives have a fitted effect of over 60% in size
#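 Nucleotide exchange by EPAC1 (100 nM) on Rap1B–BODIPY-GDP (250 nM) in the presence of 50 uM GDP is tracked fluorescently at 480/540 nm over 30 min. Signals are normalized to a 6.5 mM cAMP control.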
# USP1-UAF1 inh – USP1/UAF1 (human) deubiquitinase inhibition; AID 743255; recombinant USP1/UAF1, Ub-Rhodamine cleavage fluorescence; 390,000 compounds, 0.23% hits; Potency, µM (series often up to 57.1 µM), for the others: at the highest dose activity change, negative = inhibition, actives largely listed as inhibitors; also: % is scaled to controls: 0 for no effect and ±100 for the full control effect; nearly all actives have a fitted effect of over 60% in size
#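 In this screen, compounds sit with the deubiquitinase complex (1nM) for 15 min at room temperature before Ub-Rho is added at 150nM final. Fluorescence rise is then followed for 6 reads every 60 seconds.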
# EPAC2 ag – activates human EPAC2 exchange factor | EPAC2 activation, biochemical qHTS; response scale: 100% = 6.5 mM cAMP response | Potency, µM (highest dose often 154 µM), inactives show top-dose activation, actives largely listed as activators | 360,000 compounds, 0.079% hits | AID 720711; also: nearly all actives have a fitted effect of over 50% in size
# Target sequence (Q8WZA2 whole entry, looked up): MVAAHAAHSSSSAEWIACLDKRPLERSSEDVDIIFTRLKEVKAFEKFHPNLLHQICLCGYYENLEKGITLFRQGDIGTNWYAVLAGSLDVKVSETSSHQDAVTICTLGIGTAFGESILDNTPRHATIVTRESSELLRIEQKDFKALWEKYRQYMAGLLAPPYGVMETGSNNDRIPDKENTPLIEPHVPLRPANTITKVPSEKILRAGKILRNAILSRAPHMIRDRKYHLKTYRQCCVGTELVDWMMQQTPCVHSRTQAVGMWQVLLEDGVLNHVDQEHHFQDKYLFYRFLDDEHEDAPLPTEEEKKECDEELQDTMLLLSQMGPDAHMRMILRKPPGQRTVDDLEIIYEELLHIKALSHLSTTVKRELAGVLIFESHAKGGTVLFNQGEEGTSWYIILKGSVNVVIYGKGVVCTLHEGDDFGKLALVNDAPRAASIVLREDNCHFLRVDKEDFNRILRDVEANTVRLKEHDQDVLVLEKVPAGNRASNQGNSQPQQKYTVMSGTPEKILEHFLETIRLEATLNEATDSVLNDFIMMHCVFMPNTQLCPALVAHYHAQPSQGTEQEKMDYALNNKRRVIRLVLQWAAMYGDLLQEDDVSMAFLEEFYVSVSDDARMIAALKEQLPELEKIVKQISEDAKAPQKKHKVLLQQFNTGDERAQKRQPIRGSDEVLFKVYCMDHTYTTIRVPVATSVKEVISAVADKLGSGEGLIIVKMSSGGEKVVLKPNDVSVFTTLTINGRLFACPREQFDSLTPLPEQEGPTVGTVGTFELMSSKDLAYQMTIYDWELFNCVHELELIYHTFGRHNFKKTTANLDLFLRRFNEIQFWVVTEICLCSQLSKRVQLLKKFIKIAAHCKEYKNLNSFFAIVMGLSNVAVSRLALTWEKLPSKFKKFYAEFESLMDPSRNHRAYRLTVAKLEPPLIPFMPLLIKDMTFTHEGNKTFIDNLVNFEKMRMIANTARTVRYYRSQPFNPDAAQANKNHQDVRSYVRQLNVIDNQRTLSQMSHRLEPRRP
#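 EPAC2 (100 nM) mixed with Rap1B loaded with BODIPY-GDP (250 nM) plus 50 uM unlabeled GDP; compounds pinned in, 5 min RT, then read every 5 min for 30 min (ex 480, em 540 nm). Normalized to cAMP control.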
# EPAC1 antagonist – EPAC1 (human) antagonism; O95398; EPAC1 GEF assay, Rap1b-BODIPY-GDP exchange fluorescence; Potency, µM (top dose mostly 115 µM), inactives show at the highest dose activity change, negative = inhibition, usual class: inhibitors; 360,000 compounds, 0.14% hits;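 also: plate controls were vehicle for no effect and positive control for full effect; nearly all actives have a fitted effect of over 50% in size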
# EPAC2 antag – antagonists of human EPAC2. EPAC2 GEF exchange of Rap1B-BODIPY-GDP, fluorescence. Potency, µM (highest dose often 114 µM), inactives show top-dose activity, negative = inhibition, usual class: inhibitors. 360,000 compounds, 0.18% hits. AID 720708; also: % is scaled to controls: 0 for no effect and ±100 for the full control effect; nearly all actives have a fitted effect of over 45% in size
# Starred values were filed as active, the others as inactive; i = inactive; u = inconclusive; x = not tested or not shown. Calls follow the shape of the dose curve; as a rule, active = well fitted curve in the direction sought with a large enough effect; inconclusive = small, poorly fitted or top-dose-only effect, or another doubt; inactive = no such curve, though single readings can be large; an effect the other way counts as inactive or inconclusive. Potency is read from the fitted curve at half-maximal effect.
SMILES,EPAC1 ag,USP1-UAF1 inh,EPAC2 ag,EPAC1 antagonist,EPAC2 antag
O=C(O)c1ccccc1/C=N/Nc1ccc(S(=O)(=O)N2CCOCC2)cc1[N+](=O)[O-],9%,u,-4%,-1%,-19%
O=S(=O)(N=C1C=CC(=NS(=O)(=O)c2ccccc2)c2ccccc21)c1ccccc1,10%,28µM*,6%,-6%,-1%
Cc1ccc(C2=N/C(=C\c3c(C)nn(-c4ccccc4)c3N3CCCC3)C(=O)O2)cc1,-3%,-18%,100µM*,11%,36%
CN(Cc1ccccc1)C(=O)CSc1nc(-c2ccc(F)cc2)cc(C(F)(F)F)n1,x,-10%,x,x,x
Cc1ccc(O)c(CNc2ccc(S(=O)(=O)Nc3nccs3)cc2)c1,3%,-16%,2%,-15%,22µM*
CCOc1ccc(C(=O)Nc2ccc(C(=O)OCc3cc(=O)n4nc(CC)sc4n3)cc2)cc1,x,-16%,x,x,x
O=C(COc1ccccc1[N+](=O)[O-])Nc1cccc(C(=O)Nc2ccccc2C(=O)O)c1,-5%,-25%,2%,71µM*,-8%
CCOc1ccccc1NC(=O)C1CCN(c2nc(-c3ccc(OC)cc3)no2)CC1,112µM*,-20%,0%,61%,2%
CCc1ccc(CNC(=O)CCCN2C(=O)c3cccnc3Oc3ccc(Cl)cc32)cc1,x,-11%,x,x,x
Cc1cc(Nc2ccccc2)n(-c2nc3ccccc3[nH]2)n1,8%,-17%,6.3µM*,-10%,8%
CC1CCN(Cc2c(O)ccc3c2O/C(=C\c2ccco2)C3=O)CC1,17%,32µM*,-34%,-14%,25%
O=C(O)c1ccc(NC2=C/C(=N/S(=O)(=O)c3ccccc3)c3ccccc3C2=O)cc1,-1%,2.8µM*,2%,u,u
CCOc1ccc(Br)cc1C1C(C(=O)OC)=C(C)NC2=C1C(=O)c1ccccc12 (configuration not stated),x,-23%,x,x,x
O=C(NCCc1ccccc1)c1ccc(CSc2nc3ccncc3n2Cc2ccccc2F)cc1,x,-11%,x,x,x
CCOc1c(OC(C)=O)ccc(/C=C/c2ccc3cccc(OC(C)=O)c3n2)c1[N+](=O)[O-],11%,-16%,6%,-6%,-7%
Cc1ccc(NC(=O)CSc2nccn2C2CCCC2)cc1Cl,x,-20%,x,x,x
CCOc1ccc(CNC(=O)c2ccc(NC(=O)N3CCCCc4ccccc43)cc2)cc1OC,x,-10%,x,x,x
Cc1ccc(NC(=O)CN2C(=O)C(c3ccc(C(C)(C)C)cc3)=NC2(C)C)cc1,x,13%,x,x,x
Oc1c(Br)cc(Br)cc1CNc1cccc2cccnc12,15%,u,2%,-26%,11µM*
Clc1ccc(/C=N/Nc2ncnc3nc[nH]c23)cc1,3%,0%,5%,-16%,-2%
COc1cccc(N2C(C(C)=O)=NN(c3ccccc3)C2c2ccc(N3CCOCC3)cc2)c1 (configuration not stated),12%,-16%,6%,2%,-3%
COc1ccccc1Oc1ncnc2c1oc1ccccc12,16%,-5%,12%,-19%,79µM*
O=C(O)c1ccc(-c2ccc(/C=N/Nc3ccc([N+](=O)[O-])cc3)o2)cc1,5%,13µM*,3%,-24%,-2%
N#C/C(=C\c1ccc(O)cc1)C(=O)NCc1ccccc1,-1%,-14%,8%,-10%,-3%
COc1ccc(NC(=S)Nc2ccc3nc(C)c(C)nc3c2)cc1,7%,-20%,5%,-2%,13%
SMILES,EPAC1 ag,USP1-UAF1 inh,EPAC2 ag,EPAC1 antagonist,EPAC2 antag
COc1ccccc1C=C1SC(=S)NC1=O,-7%,2%,6%,u,-23%
C=CCn1cc(/C=C/c2cc[n+](C)cc2)c2ccccc21,u,32µM*,100µM*,43%,124%
CCCCOc1ccc(C(=O)NCC(c2ccc(Cl)cc2)N2CCOCC2)cc1 (configuration not stated),x,-32%,x,x,x
O=C(O)c1ccc2c3c(cccc13)C(=O)N(c1ccccc1)C2=O,12%,-20%,7%,-2%,6%
NC1=C(Cl)C(=O)c2ccc(S(N)(=O)=O)cc2C1=O,5%,1.3µM*,5%,u,u
Nc1nnc(CC(=O)N/N=C/c2cccc([N+](=O)[O-])c2)s1,-3%,-18%,5%,-4%,7%
O=C(O)c1ccccc1-c1ccc(/C=C/c2cc(C(F)(F)F)[nH]c(=O)n2)o1,56µM*,28µM*,100µM*,i,444%
Cc1ccc(S(=O)(=O)Oc2ccc(/C=C3/C(=N)N4C(=NC3=O)SN=C4S(C)(=O)=O)cc2)cc1,-10%,u,-1%,-24%,u
O=C1NC(=S)SC1=Cc1ccccc1Cl,-1%,-37%,12%,u,35µM*
COC(=O)c1ccccc1NC1=C/C(=N\S(=O)(=O)c2ccc(C(=O)O)cc2)c2ccccc2C1=O,6%,13µM*,13%,40µM*,u
COc1ccc(N2CC(NC(=O)c3c(F)cccc3Cl)CC2=O)cc1OC (configuration not stated),x,-15%,x,x,x
CCCc1cc(=O)[nH]c2nnc(SCC(=O)Nc3cccc(C)c3)n12,x,-13%,x,x,x
O=C(O)COc1ccccc1/C=N/Nc1ccc(S(=O)(=O)Nc2ccc(Cl)cc2)cc1[N+](=O)[O-],u,-12%,-6%,22µM*,1%
N#CC(C(=O)NCCc1ccccc1)c1nc2ccccc2nc1N1CCCCC1 (configuration not stated),-1%,6%,14%,-15%,-17%
O=C(O)c1cccc2cccc(-c3c4ccc(=O)c(O)c-4oc4c(O)c(O)ccc34)c12,12%,u,-4%,32µM*,-28%
COC(=O)c1c(NC(=O)/C=C/c2ccc3c(c2)OCO3)sc(C)c1C,3%,-11%,6%,0%,1%
COc1cc(OC)c(-c2cc(C(=O)O)ccc2OC)c(OC)c1,-16%,-6%,-6%,89µM*,0%
C#CCOCCOCCOCCNc1nc(N2CCOCC2)nc(N2CCN(C(=O)[C@H](Cc3cc4ccccc4[nH]3)n3cc([C@@H](N)C(C)CC)nn3)CC2)n1 (some centres not stated),-4%,45µM*,1%,-8%,5%
